Measured values from PubChem BioAssay.
The source made the active and inactive calls. Unless noted, how the calls were made is not given here.

How the values were obtained:
[1] = HepG2 liver cancer cell viability effects, profiling panel, resazurin fluorescence, 24 h, PK04 Diversity Set (AID 1172); conditions: higher = more signal
[2] = basal S. cerevisiae growth modulation, no modifier, primary screen, OD600, strain BY4716, 24 h, basal condition (AID 1173); conditions: OD600, 24 h, higher = more signal, called active from +8 up or from −8 down
[3] = MM1S myeloma cell viability, profiling panel, resazurin fluorescence, basal, 24 h, PK04 Diversity Set (AID 1174); conditions: higher = more signal, called active from +8 up or from −8 down;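 further: MM1S multiple myeloma cell line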
[4] = molecular target: Dihydroorotate dehydrogenase (quinone), mitochondrial (Plasmodium falciparum (isolate 3D7)) (UniProt Q08210); assay: PfDHODH enzyme inhibitors, primary screen, biochemical, C-terminal His tag, absorbance 600 nm (AID 1175); conditions: DCIP absorbance 600 nm, higher = more signal, called active from +8 up or from −8 down;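 further: recombinant parasite enzyme with a five histidine tag at its C terminus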
Sequence of Dihydroorotate dehydrogenase (quinone), mitochondrial (Plasmodium falciparum (isolate 3D7)) (Q08210 whole entry, looked up): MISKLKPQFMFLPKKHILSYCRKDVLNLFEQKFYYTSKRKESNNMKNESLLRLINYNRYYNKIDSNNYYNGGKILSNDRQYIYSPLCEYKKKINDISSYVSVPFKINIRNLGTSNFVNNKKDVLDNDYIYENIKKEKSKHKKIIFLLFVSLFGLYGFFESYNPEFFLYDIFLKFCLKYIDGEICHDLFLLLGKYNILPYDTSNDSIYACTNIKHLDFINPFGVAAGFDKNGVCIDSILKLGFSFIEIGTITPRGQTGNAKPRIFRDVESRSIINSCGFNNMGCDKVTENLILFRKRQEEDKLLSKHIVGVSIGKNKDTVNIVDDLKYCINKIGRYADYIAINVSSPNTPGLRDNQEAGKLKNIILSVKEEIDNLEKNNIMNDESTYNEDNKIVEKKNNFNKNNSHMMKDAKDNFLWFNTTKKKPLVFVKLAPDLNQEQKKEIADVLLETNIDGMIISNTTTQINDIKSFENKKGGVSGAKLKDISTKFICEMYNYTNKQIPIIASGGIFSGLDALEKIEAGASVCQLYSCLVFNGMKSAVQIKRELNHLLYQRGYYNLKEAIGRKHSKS

[5] = P. aeruginosa biofilm formation inhibitors, primary screen, strain PAO1, LB-PBS medium, absorbance 600 nm (AID 1176); conditions: P. aeruginosa PAO1 growth/biofilm, A600, 12 h; higher = more signal
[6] = S. cerevisiae RM11-1a growth modifiers, primary screen, strain RM11-1a, OD600, basal, 24 h (AID 1177); conditions: OD600, 24 h, higher = more signal, called active from +8 up or from −8 down;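 further: cultures grown under basal conditions with no added stressor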
[7] = E. coli acrAB mutant growth effects, primary screen, E. coli filamentation inducers, strain DRC39, OD650, 24 h (AID 1178); conditions: higher = more signal, called active from +8 up or from −8 down;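 further: growth measured as culture turbidity by optical density at 650 nm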
[8] = E. coli acrAB mutant growth effects, primary screen, E. coli filamentation inducers, strain DRC39, OD650, 48 h (AID 1179);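 further: screen aims at cell division blockers that make cells filament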; conditions: E. coli DRC39 delta-acrAB growth, higher = more signal, called active from +8 up or from −8 down
[9] = RPMI8226 myeloma cell viability, profiling panel, resazurin fluorescence, basal, 24 h, PK04 Diversity Set (AID 1180); conditions: higher = more signal;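 further: RPMI8826 multiple myeloma cell line at 5000 cells per well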
[10] = molecular target: E3 ubiquitin-protein ligase XIAP (Homo sapiens) (UniProt P98170); assay: XIAP binders, primary screen, biophysical, small-molecule microarray, fluorescence 635 nm (AID 1181); conditions: small-molecule microarray binding, higher = more signal;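 further: score merges 667 nm emission and signal to noise over triplicate slides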
Sequence of E3 ubiquitin-protein ligase XIAP (Homo sapiens) (P98170 whole entry, looked up): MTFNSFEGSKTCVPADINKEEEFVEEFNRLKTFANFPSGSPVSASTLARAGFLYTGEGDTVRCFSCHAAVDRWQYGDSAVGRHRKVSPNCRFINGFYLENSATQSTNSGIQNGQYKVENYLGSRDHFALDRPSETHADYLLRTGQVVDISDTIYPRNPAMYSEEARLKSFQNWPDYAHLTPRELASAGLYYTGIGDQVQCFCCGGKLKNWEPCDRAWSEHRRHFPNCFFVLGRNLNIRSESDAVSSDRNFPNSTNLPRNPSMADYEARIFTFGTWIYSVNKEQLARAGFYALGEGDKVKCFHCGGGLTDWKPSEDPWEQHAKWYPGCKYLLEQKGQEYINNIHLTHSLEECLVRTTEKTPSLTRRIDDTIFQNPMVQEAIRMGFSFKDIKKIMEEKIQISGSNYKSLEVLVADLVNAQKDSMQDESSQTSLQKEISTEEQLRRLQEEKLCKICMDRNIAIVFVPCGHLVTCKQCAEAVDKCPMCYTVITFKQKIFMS

[11] = test system: XIP peptide (Xip251-270) binding; assay: small-molecule binders of XIP peptide, primary screen, biochemical, small-molecule microarray, fluorescence 635/667 nm, 0.1 µg/mL protein (AID 1182); conditions: fluorescent protein binding, 635 nm, higher = more signal, called active from +8 up or from −8 down
XIP peptide (Xip251-270) = assay: small-molecule binders of XIP peptide, primary screen, biochemical, small-molecule microarray, fluorescence 635/667 nm, 0.5 µg/mL protein (AID 1183); conditions: small-molecule microarray binding, fluorescence 635 nm; higher = more signal
[12] = Plasmodium falciparum growth inhibition, primary screen, strain 3D7, DAPI fluorescence, 100 nL (AID 1184);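 further: parasites grown inside human red blood cells in medium with human serum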; conditions: P. falciparum 3D7 growth, 3 d, higher = more signal
[13] = molecular target: Homeobox protein Hox-A13 (Mus musculus) (UniProt Q62424); assay: inhibitors of HoxA13-DNA binding, primary screen, biochemical, fluorescence polarization, labeled oligonucleotide (AID 1185); conditions: 15 min, higher = more signal, called active from +8 up or from −8 down
Sequence of Homeobox protein Hox-A13 (Mus musculus) (Q62424 whole entry, looked up): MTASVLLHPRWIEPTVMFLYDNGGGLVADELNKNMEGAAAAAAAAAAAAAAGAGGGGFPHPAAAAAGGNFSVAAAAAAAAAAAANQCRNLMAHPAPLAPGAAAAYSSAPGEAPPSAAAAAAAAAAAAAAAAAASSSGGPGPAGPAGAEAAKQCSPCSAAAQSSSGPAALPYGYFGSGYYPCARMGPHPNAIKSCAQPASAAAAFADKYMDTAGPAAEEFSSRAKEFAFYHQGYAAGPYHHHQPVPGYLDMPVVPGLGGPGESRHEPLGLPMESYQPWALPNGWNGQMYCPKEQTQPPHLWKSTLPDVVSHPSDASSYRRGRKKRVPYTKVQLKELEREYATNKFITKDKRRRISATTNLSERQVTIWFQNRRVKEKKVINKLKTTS

[14] = inhibitors of hydroxyurea-induced Chk1 phosphorylation, primary screen, imaging, HeLa, phospho-Chk1 antibody, percent positive cells (AID 1186); conditions: hydroxyurea-induced phospho-Chk1 immunofluorescence imaging, higher = more signal
[15] = inhibitors of hydroxyurea-induced Chk1 phosphorylation, primary screen, imaging, HeLa, phospho-Chk1 nuclear intensity (AID 1187); conditions: hydroxyurea-induced phospho-Chk1 immunofluorescence imaging, higher = more signal

SMILES	z-score [1]	z-score [2]	z-score [3]	composite z-score [4]	z-score [5]	z-score [6]	z-score [7]	z-score [8]	z-score [9]	composite z-score [10]	composite z-score [11]	composite z-score (XIP peptide (Xip251-270))	z-score [12]	z-score [13]	z-score [14]	z-score [15]
C[N+](C)(C)CCCCCCNC(=O)[C@@H]1C[C@@H]2C(=O)N[C@@H](Cc3ccccc3)C(=O)N2[C@@H]1c1ccc(O)cc1	1.17	-0.471 (inactive)	0.224 (inactive)	-0.77 (inactive)	0.615 (inactive)	-0.0653 (inactive)	0.457 (inactive)	0.492 (inactive)	0.25	-0.0882	1.13 (inactive)	0.841	-0.324	-2.44 (inactive)	0.459 (inactive)	0.496 (inactive)
C=CCC(OC(C)=O)[C@@H]1[C@@H](N(Cc2ccc(-c3cccc(C(F)(F)F)c3)o2)C(=O)c2cccc3ccccc23)c2cc(OCCCO)ccc2N1C(=O)c1ccc2ccccc2c1 (some centres undefined)	-0.0598	-0.988 (inactive)	-0.416 (inactive)	-0.0361 (inactive)	-0.464 (inactive)	0.204 (inactive)	0.807 (inactive)	0.489 (inactive)	-0.311	-0.04	0.184 (inactive)	-0.563	-2.73	-2.32 (inactive)	-0.675 (inactive)	-0.36 (inactive)
COCCCNC(=O)[C@@]1(Sc2ccc(C)cc2)CC(=O)N(C2CCCCC2)[C@@H]1c1ccc(CO)cc1I	0.5	-0.172 (inactive)	-0.326 (inactive)	0.335 (inactive)	0.627 (inactive)	-1.09 (inactive)	0.16 (inactive)	0.228 (inactive)	-1.66	-0.328	-0.159 (inactive)	0.736	-1.39	-5.66 (inactive)	0.46 (inactive)	0.268 (inactive)
C=C(CCCC)/C(=C/C[C@H](OC(C)=O)c1cccc(OCCO)c1)c1cc(C(=O)OC)ccc1OC	2.33	-0.456 (inactive)	1.44 (inactive)	-0.989 (inactive)	0.473 (inactive)	-0.515 (inactive)	1.85 (inactive)	1.34 (inactive)	1.43	-0.0297	0.0894 (inactive)	-0.185	-2.35	-4.24 (inactive)	0.0786 (inactive)	0.307 (inactive)
C[C@@H](OCc1ccccc1)C1NC(=O)[C@@]23C(=O)N[C@@H](Cc4ccccc4)C2[C@H](C)[C@@]2(C)O[C@H]2C3/C=C/C/C=C\CNC(=O)[C@H](Cc2ccccc2)NC1=O (some centres undefined)	-0.515	-1.29 (inactive)	-0.614 (inactive)	-0.199 (inactive)	0.0359 (inactive)	-0.658 (inactive)	2.13 (inactive)	0.5 (inactive)	-0.302	-0.0565	-0.0678 (inactive)	-0.0412	-2.45	-5.7 (inactive)	0.0781 (inactive)	0.544 (inactive)
C=CCC(OC(C)=O)[C@@H]1[C@@H](N(Cc2cccc3ccccc23)C(=O)c2cccc3ccccc23)c2cc(OCCCO)ccc2N1C(=O)Cc1ccc2ccccc2c1 (some centres undefined)	0.414	-0.599 (inactive)	-0.41 (inactive)	-0.373 (inactive)	-0.723 (inactive)	-0.0264 (inactive)	0.632 (inactive)	0.334 (inactive)	-0.0924	0.452	0.457 (inactive)	-0.716	-1.35	-2.12 (inactive)	0.233 (inactive)	0.42 (inactive)
O=C1N(CCS(=O)(=O)c2ccccc2)c2ccccc2[C@@H]2OC(c3ccc(OCCCO)cc3)=N[C@]12CCS(=O)(=O)c1ccccc1	0.546	1.24 (inactive)	-0.0861 (inactive)	-0.038 (inactive)	1.73 (inactive)	1.8 (inactive)	0.481 (inactive)	-0.468 (inactive)	-0.63	-0.265	3.92 (inactive)	0.83	-2.18	0.806 (inactive)	0.38 (inactive)	0.682 (inactive)
COCCOC(=O)N1C(=O)[C@@]2(c3cc(C#CCNC(N)=O)ccc31)[C@H](C(=O)NC[C@H](O)c1ccccc1)[C@H]1C(=O)O[C@H](c3ccccc3)[C@H](c3ccccc3)N1[C@@H]2c1ccc(OCCO)cc1	0.774	2 (inactive)	-0.118 (inactive)	1.14 (inactive)	2.28 (inactive)	2.87 (inactive)	-0.0238 (inactive)	-0.63 (inactive)	0.381	0.135	0.561 (inactive)	0.785	-0.188	-1.46 (inactive)	-0.214 (inactive)	-0.23 (inactive)
C=CCC(OC(C)=O)[C@@H]1[C@@H](N(Cc2ccc(-c3cccc(C(F)(F)F)c3)o2)C(=O)Cc2ccc(OC)cc2)c2cc(OCCCO)ccc2N1C(=O)c1ccc2ccccc2n1 (some centres undefined)	-0.777	-0.791 (inactive)	0.271 (inactive)	-0.0941 (inactive)	-0.817 (inactive)	-0.188 (inactive)	-0.267 (inactive)	-0.446 (inactive)	0.0494	0.36	-0.155 (inactive)	-0.118	-2.2	-2.25 (inactive)	0.401 (inactive)	0.966 (inactive)
CO[C@H]1O[C@H](CO)[C@@H](OC(=O)Nc2ccc3c(c2)OCO3)[C@@H]2OC(=O)[C@@H](Cc3ccccc3)C/C=C/C[C@H](Cc3ccccc3)C(=O)O[C@@H]12	-1.37	0.904 (inactive)	-2.59 (inactive)	-0.675 (inactive)	0.509 (inactive)	2.14 (inactive)	0.307 (inactive)	0.312 (inactive)	-1.38	0.785	0.462 (inactive)	0.692	-0.967	-8.19 (active)	-0.508 (inactive)	-0.215 (inactive)
COCC(=C=CC[C@@H](O)c1ccc(OCCO)cc1)C[C@@H](O)COCc1ccccc1	0.948	-0.81 (inactive)	0.891 (inactive)	-2.32 (inactive)	0.801 (inactive)	-1.31 (inactive)	0.789 (inactive)	0.859 (inactive)	0.804	0.24	0.705 (inactive)	0.181	-2.96	-4.15 (inactive)	-0.252 (inactive)	0.483 (inactive)
Cc1ccc(F)cc1S(=O)(=O)N[C@@H]1CCN(Cc2ccc3c(c2)OCO3)C1	-0.622	-4.86 (inactive)	-0.584 (inactive)	0.171 (inactive)	-0.177 (inactive)	0.34 (inactive)	-0.572 (inactive)	-2.33 (inactive)	0.224	0.13	0.92 (inactive)	0.321	0.531	-3.75 (inactive)	-0.201 (inactive)	-0.271 (inactive)
CC(C)C[C@@H]1NC(=O)[C@@H]2C[C@H](C(=O)O)[C@H](c3ccc(O)cc3)N2C1=O	-1.68	-0.568 (inactive)	1.18 (inactive)	0.372 (inactive)	0.407 (inactive)	-1.11 (inactive)	2.14 (inactive)	1.94 (inactive)	1.16	0.254	1.84 (inactive)	0.705	-0.26	-3.43 (inactive)	0.873 (inactive)	0.918 (inactive)
CCCCC=C[C@@H](NC(=O)c1ccc(C(F)(F)F)cc1)c1ccccc1	1.64	-0.118 (inactive)	0.423 (inactive)	-0.101 (inactive)	-0.222 (inactive)	0.562 (inactive)	-0.244 (inactive)	0.291 (inactive)	1.1	0.0699	0.0581 (inactive)	-0.11	0.185	-3.7 (inactive)	-0.587 (inactive)	-1.16 (inactive)
COc1ccc([Si](C)(C)[C@H]2[C@H](CC(=O)N3Cc4ccccc4C[C@H]3CO)O[C@@]3(C(=O)N(Cc4cccc(N5C(=O)c6cccc7cccc5c67)c4)c4ccccc43)[C@@H]2C)cc1	-0.539	-0.563 (inactive)	-2.76 (inactive)	-1.88 (inactive)	1.49 (inactive)	1.95 (inactive)	0.643 (inactive)	0.209 (inactive)	-2	0.0153	0.14 (inactive)	0.802	-2.45	-2.56 (inactive)	-0.887 (inactive)	-0.153 (inactive)
COc1cccc(OC)c1C(=O)O[C@H]1[C@@H]2OC(=O)[C@H](Cc3cccc(Br)c3)C/C=C/C[C@@H](Cc3cccc(Br)c3)C(=O)O[C@H]2[C@@H](OC)O[C@@H]1CO	-0.946	-0.696 (inactive)	-1.11 (inactive)	-0.491 (inactive)	0.277 (inactive)	0.788 (inactive)	-0.0368 (inactive)	0.165 (inactive)	-1.38	0.182	1.02 (inactive)	-0.213	-0.545	-4.16 (inactive)	0.0558 (inactive)	0.0783 (inactive)
COCCOC(=O)N1C(=O)[C@@]2(c3cc(C#CCC(C(=O)OC)C(=O)OC)ccc31)[C@H](C(N)=O)[C@H]1C(=O)O[C@H](c3ccccc3)[C@H](c3ccccc3)N1[C@@H]2c1ccc(OCCO)cc1	0.58	1.53 (inactive)	-0.456 (inactive)	-0.383 (inactive)	2.88 (inactive)	3.39 (inactive)	0.71 (inactive)	0.108 (inactive)	-1.81	0.0251	0.572 (inactive)	0.813	-2.07	-0.183 (inactive)	-0.153 (inactive)	0.0973 (inactive)
[N-]=[N+]=Nc1ccccc1[C@@H]1OC(c2ccc(OCCCO)cc2)=N[C@]1(Cc1ccccc1)C(N)=O	1.2	-0.821 (inactive)	-0.622 (inactive)	0.474 (inactive)	-0.0558 (inactive)	1.19 (inactive)	0.673 (inactive)	0.481 (inactive)	-0.589	0.0838	0.0123 (inactive)	0.0246	-2.06	-5.43 (inactive)	-0.707 (inactive)	-0.543 (inactive)
CO[C@H]1O[C@H](CO)[C@@H](OC(=O)Nc2ccc(C(F)(F)F)cc2)[C@H](OC(=O)Nc2ccccc2-c2ccccc2)[C@H]1OC(=O)Nc1ccccc1-c1ccccc1	-5.27	1.39 (inactive)	-5.4 (inactive)	-0.132 (inactive)	3.43 (inactive)	2.8 (inactive)	-0.853 (inactive)	-1.25 (inactive)	-4.63	0.201	0.844 (inactive)	0.701	-1.8	-3.72 (inactive)	0.83 (inactive)	0.784 (inactive)
